Test results: paper PMC5540273 (PLoS ONE, 2017)
Like-named read-outs stand apart in the source and are kept apart here.

What was measured:
[1] = system: RPS6KA4(Kin.Dom.1-N-terminal); settings: n = 1
[2] = system: RPS6KA4(Kin.Dom.2-C-terminal); settings: n = 1
[3] = system: RPS6KA5(Kin.Dom.1-N-terminal); settings: concentration: 1 μM, replicates: in singlicate; n = 1
[4] = system: RPS6KA5(Kin.Dom.2-C-terminal); settings: concentration: 1 μM, replicates: in singlicate; n = 1
[5] = system: T1, RSK1(Kin.Dom.1-N-terminal); settings: concentration: 1 μM, replicates: in singlicate; n = 1
T1 construct: gene RPS6KA1

[6] = system: T2, RSK1(Kin.Dom.2-C-terminal); settings: concentration: 1 μM, replicates: in singlicate; n = 1
T2 construct: gene RPS6KA1

[7] = system: T3, RSK2(Kin.Dom.1-N-terminal); settings: concentration: 1 μM, replicates: in singlicate; n = 1
T3 construct: gene RPS6KA3

[8] = system: T4, RSK2(Kin.Dom.2-C-terminal); settings: concentration: 1 μM, replicates: in singlicate; n = 1
T4 construct: gene RPS6KA3

[9] = system: T5, RSK3(Kin.Dom.1-N-terminal); settings: concentration: 1 μM, replicates: in singlicate; n = 1
T5 construct: gene RPS6KA2

[10] = system: T6, RSK3(Kin.Dom.2-C-terminal); settings: concentration: 1 μM, replicates: in singlicate; n = 1
T6 construct: gene RPS6KA2

[11] = system: T7, RSK4(Kin.Dom.1-N-terminal); settings: concentration: 1 μM, replicates: in singlicate; n = 1
T7 construct: gene RPS6KA6

[12] = system: T8, RSK4(Kin.Dom.2-C-terminal); settings: concentration: 1 μM, replicates: in singlicate; n = 1
T8 construct: gene RPS6KA6

S6K1 = settings: concentration: 1 μM, replicates: in singlicate; n = 1
SBK1 = settings: concentration: 1 μM, replicates: in singlicate; n = 1
SGK2 = settings: concentration: 1 μM, replicates: in singlicate; n = 1
SGK3 = settings: concentration: 1 μM, replicates: in singlicate; n = 1
SGK = settings: concentration: 1 μM, replicates: in singlicate; n = 1
SIK2 = settings: concentration: 1 μM, replicates: in singlicate; n = 1
SIK = settings: concentration: 1 μM, replicates: in singlicate; n = 1
SLK = settings: concentration: 1 μM, replicates: in singlicate; n = 1
[13] = concentration: 1 μM, replicates: in singlicate
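Note: KINOMEscan kinase panel screen.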

COc1cc(Nc2nccc(-c3c(-c4cccc(NC(=O)c5c(F)cccc5F)c4)nn4ncccc34)n2)cc(OC)c1OC [GSK327238]
%Inh [1, 13]: 55%
%Inh [2, 13]: 0%
%Inh [3]: 43%
%Inh [4]: 3%
%Inh [5]: 97.3%
%Inh [6]: 25%
%Inh [7]: 84%
%Inh [8]: 0%
%Inh [9]: 96.8%
%Inh [10]: 0%
%Inh [11]: 10%
%Inh [12]: 6%
%Inh (S6K1): 38%
%Inh (SBK1): 28%
%Inh (SGK2): 0%
%Inh (SGK3): 1%
%Inh (SGK): 0%
%Inh (SIK2): 26%
%Inh (SIK): 78%
%Inh (SLK): 99.2%

CN1CCN(CCCNc2nccc(-c3c(-c4ccc(F)cc4)nn4cc(C(F)(F)F)ccc34)n2)CC1 [GW621581]
%Inh [1, 13]: 10%
%Inh [2, 13]: 0%
%Inh [3]: 26%
%Inh [4]: 0%
%Inh [5]: 0%
%Inh [6]: 44%
%Inh [7]: 0%
%Inh [8]: 17%
%Inh [9]: 10%
%Inh [10]: 0%
%Inh [11]: 0%
%Inh [12]: 80%
%Inh (S6K1): 1%
%Inh (SBK1): 8%
%Inh (SGK2): 0%
%Inh (SGK3): 0%
%Inh (SGK): 12%
%Inh (SIK2): 70%
%Inh (SIK): 0%
%Inh (SLK): 42%

CCn1c(-c2nonc2N)nc2c(C#CC(C)(C)O)nc(OC[C@H](N)c3ccccc3)cc21 [GSK943949]
%Inh [1, 13]: 0%
%Inh [2, 13]: 57%
%Inh [3]: 6%
%Inh [4]: 0%
%Inh [5]: 59%
%Inh [6]: 0%
%Inh [7]: 0%
%Inh [8]: 0%
%Inh [9]: 0%
%Inh [10]: 0%
%Inh [11]: 0%
%Inh [12]: 0%
%Inh (S6K1): 4%
%Inh (SBK1): 0%
%Inh (SGK2): 18%
%Inh (SGK3): 0%
%Inh (SGK): 6%
%Inh (SIK2): 0%
%Inh (SIK): 2%
%Inh (SLK): 6%

CCn1c(-c2nonc2N)nc2c(C#CC(C)(C)O)ncc(OCCCCN)c21.O=C(O)C(F)(F)F.O=C(O)C(F)(F)F [GSK507274]
%Inh ([1]; 1 µM): 10%
%Inh ([2]; 1 µM): 99%
%Inh [3]: 37%
%Inh [4]: 74%
%Inh [5]: 18%
%Inh [6]: 0%
%Inh [7]: 19%
%Inh [8]: 0%
%Inh [9]: 11%
%Inh [10]: 6%
%Inh [11]: 2%
%Inh [12]: 7%
%Inh (S6K1): 1%
%Inh (SBK1): 44%
%Inh (SGK2): 12%
%Inh (SGK3): 2%
%Inh (SGK): 0%
%Inh (SIK2): 5%
%Inh (SIK): 2%
%Inh (SLK): 1%

CN(C)S(=O)(=O)c1cc(-c2ccc3nccc(-c4cccc(S(N)(=O)=O)c4)c3c2)cnc1N [GSK1669921]
%Inh [1, 13]: 15%
%Inh [2, 13]: 0%
%Inh [3]: 16%
%Inh [4]: 0%
%Inh [5]: 0%
%Inh [6]: 10%
%Inh [7]: 21%
%Inh [8]: 76%
%Inh [9]: 2%
%Inh [10]: 28%
%Inh [11]: 2%
%Inh [12]: 44%
%Inh (S6K1): 19%
%Inh (SBK1): 15%
%Inh (SGK2): 6%
%Inh (SGK3): 16%
%Inh (SGK): 5%
%Inh (SIK2): 10%
%Inh (SIK): 0%
%Inh (SLK): 2%

COC(=O)Nc1nc2cc(Oc3ccc(NC(=O)Nc4cc(C(F)(F)F)ccc4F)cn3)ccc2[nH]1.Cl.Cl [GW681170]
%Inh [1, 13]: 9%
%Inh [2, 13]: 0%
%Inh [3]: 21%
%Inh [4]: 7%
%Inh [5]: 0%
%Inh [6]: 50%
%Inh [7]: 0%
%Inh [8]: 0%
%Inh [9]: 0%
%Inh [10]: 17%
%Inh [11]: 0%
%Inh [12]: 0%
%Inh (S6K1): 12%
%Inh (SBK1): 0%
%Inh (SGK2): 1%
%Inh (SGK3): 6%
%Inh (SGK): 12%
%Inh (SIK2): 0%
%Inh (SIK): 0%
%Inh (SLK): 36%

Cc1ccc(C(=O)Nc2ccc(Nc3ccnc4cc(-c5nccs5)ccc34)cc2O)cc1.Cl [GW494702]
%Inh [1, 13]: 0%
%Inh [2, 13]: 0%
%Inh [3]: 0%
%Inh [4]: 0%
%Inh [5]: 0%
%Inh [6]: 0%
%Inh [7]: 0%
%Inh [8]: 30%
%Inh [9]: 11%
%Inh [10]: 0%
%Inh [11]: 0%
%Inh [12]: 0%
%Inh (S6K1): 11%
%Inh (SBK1): 6%
%Inh (SGK2): 0%
%Inh (SGK3): 0%
%Inh (SGK): 11%
%Inh (SIK2): 5%
%Inh (SIK): 4%
%Inh (SLK): 30%

COCCOCCOc1cc2ncc3c4ccc(C#N)cc4[nH]c3c2cc1OC
%Inh [1, 13]: 0%
%Inh [2, 13]: 0%
%Inh [3]: 0%
%Inh [4]: 44%
%Inh [5]: 0%
%Inh [6]: 0%
%Inh [7]: 79%
%Inh [8]: 2%
%Inh [9]: 46%
%Inh [10]: 8%
%Inh [11]: 90%
%Inh [12]: 0%
%Inh (S6K1): 61%
%Inh (SBK1): 81%
%Inh (SGK2): 58%
%Inh (SGK3): 47%
%Inh (SGK): 89%
%Inh (SIK2): 83%
%Inh (SIK): 13%
%Inh (SLK): 45%

COc1ccc(Nc2nccc(NCCNC(=O)c3cc4ccccc4s3)n2)cc1 [GSK1379896]
%Inh [1, 13]: 0%
%Inh [2, 13]: 0%
%Inh [3]: 3%
%Inh [4]: 0%
%Inh [5]: 0%
%Inh [6]: 0%
%Inh [7]: 0%
%Inh [8]: 23%
%Inh [9]: 0%
%Inh [10]: 0%
%Inh [11]: 0%
%Inh [12]: 0%
%Inh (S6K1): 7%
%Inh (SBK1): 20%
%Inh (SGK2): 6%
%Inh (SGK3): 0%
%Inh (SGK): 0%
%Inh (SIK2): 0%
%Inh (SIK): 0%
%Inh (SLK): 18%

Cc1cccc(NC(=O)Nc2ccc(Oc3ncnc4ccn(C)c34)cc2)c1
%Inh [1, 13]: 0%
%Inh [2, 13]: 0%
%Inh [3]: 0%
%Inh [4]: 0%
%Inh [5]: 0%
%Inh [6]: 0%
%Inh [7]: 0%
%Inh [8]: 2%
%Inh [9]: 0%
%Inh [10]: 0%
%Inh [11]: 0%
%Inh [12]: 0%
%Inh (S6K1): 0%
%Inh (SBK1): 0%
%Inh (SGK2): 0%
%Inh (SGK3): 0%
%Inh (SGK): 0%
%Inh (SIK2): 7%
%Inh (SIK): 10%
%Inh (SLK): 0%
